This passage reports inhibition results from PubChem BioAssay AID743397 (Broad Institute, 2014).

Molecules are shown by their SMILES. In all, about 340,000 compounds went through this assay and about 330 (0.097%) were called active.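 How the source made its calls: active means mean replicate inhibition of at least 30% and at least 1% of replicates passing that level; inconclusive means only one of the two criteria is met; inactive means neither criterion is met.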 This excerpt belongs to a sample that is enriched for actives.

This experiment deals with Voltage-dependent L-type calcium channel subunit alpha-1D (CaV1.3) ICDI/IQ interaction. The experiment can be described thus: Disruptors of the CACNA1D IQ motif to Ca2+-dependent inactivation inhibitor domain association, primary screening, Förster resonance energy transfer in intact living cells, one concentration (AID 743397).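 Further: 0% = median of the neutral control wells.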 To be noted: HEK cells, CFP/YFP FRET ICDI-IQ, plate reader, 10 min; at 12.3 µM; active compounds read high; percent FRET-ratio fall versus neutral wells.
For `CC1CCN(CCCn2c(SCC(=O)NC3CCCC3)nc3ccccc3c2=O)CC1`, the inhibition is -1.93% (inactive).

Regarding `O=S1(=O)c2c(cccc2N2CCCCC2)O[C@H](COCc2ccccc2)CN1C1CC1`, the inhibition is -6.9% (inactive).

Consider `CCN1C(=O)N[C@@H]2C[C@H](C(=O)N3CCCC3)[C@H](C)[C@H](c3ccccc3)C[C@@H]21`, for which the inhibition is -3.87% (inactive).

As for `CCN(CC)CCOCCOc1ccc(Cl)c2ccccc12`, the inhibition was -5.65% (inactive).

`CCCCCCCCN1C(=O)[C@@H](CC(=O)NCc2ccccc2)C[C@@]2(C(=O)OC)C1=C[C@H](C(C)(C)C)O[C@@H]2C`: the inhibition is -8.36% (inactive).

Consider `CC(C)CNc1cccc2c1S(=O)(=O)N[C@H](C)CO2`, for which the inhibition is -7.79% (inactive).

As to `Nc1nc2c(ncn2[C@@H]2O[C@H](C(=O)N[C@@H](Cc3ccccc3)C(=O)NCc3ccccc3)[C@@H](O)[C@H]2O)c(=O)[nH]1`, the inhibition was -5.12% (inactive).

`CCCCCn1c(=O)c(C(=O)OCC)c(Cl)c2ccccc21`: the inhibition is -4.21% (inactive).

For `CCCCN(CCCC)CC(O)Cn1c2ccccc2c(=O)c2ccccc21` (stereo not given), the inhibition was 107% (active).

Take `Cc1ccc(O)c(NC(=S)NC(=O)COc2ccc(Br)cc2)c1`: the inhibition is 40.4% (active).

Turning to `Cc1cc(OC(=O)NCCc2ccc(F)cc2)ccc1F`, the inhibition was -6.4% (inactive).

In the case of `COC(=O)C1=C(C)N(Cc2ccc(F)cc2)C(=S)NC1c1cccc(Cl)c1` (stereo not given), the inhibition is -2.29% (inactive).

Turning to `COC(=O)c1c(-c2ccc(OC)cc2)c2c(c3c4cc(OC)ccc4n(S(=O)(=O)c4ccc(F)cc4)c13)C(=O)N(C)C2`, the inhibition is -5.34% (inactive).

As for `COC(=O)C1=C(C)N(Cc2ccc(C(F)(F)F)cc2)C(=NCc2ccc(C(F)(F)F)cc2)NC1c1cccc(Cl)c1` (stereo not given), the inhibition was -9.62% (inactive).

For the compound `COC(=O)C1=C(C)N(Cc2cccc(C(F)(F)F)c2)C(=NCc2cccc(C(F)(F)F)c2)NC1c1ccccc1C(F)(F)F` (stereo not given), the inhibition is -2% (inactive).

For the compound `CCOc1ccccc1C(=O)N1CCC[C@@H]1C(=O)N1CCC[C@H]1C(=O)NCc1ccccc1`, the inhibition is -4.37% (inactive).

With `CCCN(CCC)CCNC(=O)c1cc2c(C)nc3ccccc3c2o1`, the inhibition was -3.91% (inactive).

`CN(C)C(=O)N1CCN(C(=O)[C@@H](Cc2ccccc2)NC(=O)[C@H]2O[C@@H](n3ccc(N)nc3=O)[C@H](O)[C@@H]2O)CC1`: the inhibition was -3.39% (inactive).

As for `Oc1cccc2cc(-c3ccncc3)cnc12`, the inhibition was -5% (inactive).

`CCCCOCCCNC(=O)C[C@@H]1C[C@@]2(C(=O)OC)CCCCC=C2N(CCC2=CCCCC2)C1=O`: the inhibition is -3.67% (inactive).

Take `COCCCn1c(C(=O)NC2CCCCC2)cc2c(=O)n3cccc(C)c3nc21`: the inhibition was -7.34% (inactive).

For the compound `COc1ccc(C2C3=C(CCCC3=O)N(CC(=O)O)C3=C2C(=O)CCC3)cc1`, the inhibition is 111% (active).

Regarding `COc1cccc(CNC(=O)[C@H]2CCCN2C(=O)[C@H]2CCCN2C(=O)c2ccc(F)cc2)c1`, the inhibition was -5.95% (inactive).

For the compound `COC(=O)[C@]12C[C@H](CC(=O)N3CCN(C(=O)C4CC4)CC3)C(=O)N(Cc3ccc4c(c3)OCO4)C1=C[C@H](C(C)(C)C)O[C@@H]2C`, the inhibition was -7.42% (inactive).

As to `CC(=O)C1=C(C)N(Cc2ccc(Cl)cc2)C(=S)NC1c1ccc(F)cc1` (stereo not given), the inhibition is -2.53% (inactive).

Take `COC(=O)c1c(-c2ccc(OC)cc2)c2c(c3c4ccccc4n(S(=O)(=O)c4ccc(C)cc4)c13)C(=O)N(C)C2`: the inhibition was -10.3% (inactive).

As for `Cc1cc(NCCc2c[nH]c3ccccc23)ccc1Oc1cccnc1`, the inhibition was -8.52% (inactive).

`CC(C)[C@@H](C)/C=C/[C@@H](C)[C@H]1CC[C@@H]2[C@]1(C)CCC1[C@]23C=C[C@]2(C[C@@H](O)CC[C@]12C)N(c1ccc([N+](=O)[O-])cn1)O3` (stereo not given in full): the inhibition is -8.61% (inactive).

Turning to `C[C@H]1CN([C@@H](C)CO)C(=O)CCCn2nncc2CO[C@@H]1CN(C)C(=O)Nc1ccc(N2CCN(C)CC2)cc1`, the inhibition is -5.58% (inactive).

On to `COC(=O)C1=C(C(=O)OC)C2C=C(C(C)C)C1C(=O)C2(C)O` (stereo not given), for which the inhibition was -3.68% (inactive).

As to `C#CCN([C@@H](C)C(=O)OCC)S(=O)(=O)c1ccc(Br)cc1F`, the inhibition is -4.44% (inactive).

Regarding `CCOCCCNc1c(CC)c(C)c(C#N)c2nc3ccccc3n12`, the inhibition is 61% (active).

With `CC[C@H](C)[C@H]1CNC(=O)C(=O)N1CC1CCN(CCc2ccc(OC)c(OC)c2)CC1`, the inhibition is -5.2% (inactive).

`COC(=O)[C@]12C[C@H](CC(=O)NCCCCc3ccccc3)C(=O)N(Cc3ccc4c(c3)OCO4)C1=C[C@H](C(C)(C)C)O[C@@H]2C`: the inhibition is -10.1% (inactive).

`O=C(O)Cn1cnc2c(NCc3ccccc3)ncnc21`: the inhibition is -6.21% (inactive).

Take `COC(=O)[C@H](CC(C)C)NS(=O)(=O)c1c(F)cccc1F`: the inhibition was -4.96% (inactive).

Regarding `COC(=O)c1cc2c(c3c4ccccc4n(S(=O)(=O)c4cccc(C)c4)c13)C(=O)N(Cc1ccccc1)C2`, the inhibition is -4.46% (inactive).

Regarding `CN1C(=O)C2CC(O)C(SC3CC4C(=O)N(C)C(=O)C4CC3O)CC2C1=O` (stereo not given), the inhibition is -4.52% (inactive).

`CCOC(=O)[C@]12CCC=C1N(Cc1ccco1)C(=O)[C@H](CC(=O)NCc1cccc(C(F)(F)F)c1)C2`: the inhibition is -5.22% (inactive).

In the case of `COc1ccc(NC(=O)N(C)C[C@@H]2OCCCC[C@@H](C)Oc3ccc(NC(=O)NC4CCCCC4)cc3C(=O)N([C@H](C)CO)C[C@@H]2C)cc1`, the inhibition was -5.46% (inactive).

With `Cc1cc(Br)cn2c(Cc3ccccc3C(F)(F)F)c(-c3ccc(C#N)cc3)nc12`, the inhibition is -10% (inactive).

Take `CCCCC(=O)Nc1ccc(C(=O)Nc2cc(C(F)(F)F)ccc2Cl)cc1`: the inhibition is -17.6% (inactive).

For the compound `CCCn1c(=O)c(-c2ccccc2)c(O)c2ccccc21`, the inhibition is -7.92% (inactive).

Regarding `O=C(Nc1cccc([N+](=O)[O-])c1)Nn1cnnc1`, the inhibition was -5.3% (inactive).

For `Cc1ccc(C)c(CN2CCC(CNC(=O)C3CCCN(c4ncnc5c4nc4n5CCCCC4)C3)CC2)c1` (stereo not given), the inhibition is -13.7% (inactive).

Turning to `COC(=O)N1Cc2ccnnc2CC1c1ccccc1Br` (stereo not given), the inhibition is -4.44% (inactive).

With `CC(C)(C)c1ccc(S(=O)(=O)NCC2CCN(C(=O)C(=O)c3cc4ccccc4o3)CC2)cc1`, the inhibition is -8.19% (inactive).

For the compound `COc1ccccc1Cc1c(-c2ccc(F)cc2)nc2ccc(C)cn12`, the inhibition is -8.77% (inactive).

For the compound `Cc1cc(NC(C)C)n2c(nc3ccccc32)c1C#N`, the inhibition was -0.654% (inactive).

In the case of `CCS(=O)(=O)c1ccc(O)c(NC(=O)COc2ccc(Cl)cc2)c1`, the inhibition is -1.51% (inactive).

What is called inhibition is the change of the read-out against control, counted positive when it falls.
